From PubChem BioAssay AID1159580 (chemical genetic matrix, 2015)
Values joined by “and” are separate entries in the source; they are usually repeats but may differ in a detail not shown here. Equal entries are not always repeated. About 2,000 (36%) of roughly 5,500 compounds were called active. Another 18% or so got no clear call; they are omitted. No stated cut-off is given here; in the data, active means normalized growth mostly below about 0.91 (no sharp cut-off); inconclusive means no clear call, values can overlap the other calls; inactive means mostly above about 0.92. The list shows a part of the results.

Experiment: chemical genetic growth profiling, strain panel (AID 1159580);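 further: tested at 20 µM; growth read once vehicle control cultures reached saturation at 30 °C; 1 = growth at the plate median or of vehicle wells; lower values mean less growth of the strain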
Conditions: S. cerevisiae deletion strains, growth OD

Measured: normalized growth

CN(C)CCN(Cc1ccccc1)c1ccccn1
inactive: locus YAL013W, strain DEP1, active compounds read low 0.988 | locus YAL021C, strain ccr4, active compounds read low 1.01 | locus YAL026C, strain drs2, active compounds read low 1.01 | locus YAL030W, strain snc1, active compounds read low 1.02 | locus YBL061C, strain skt5, active compounds read low 1.01 | locus YBR009C, strain hhf1, active compounds read low 0.963 | locus YBR021W, strain FUR4, active compounds read low 0.99 | locus YBR023C, strain chs3, active compounds read low 1.01 | locus YBR171W, strain sec66, active compounds read low 1.02 | locus YBR229C, strain ROT2, active compounds read low 1.01 | locus YBR231C, strain swc5, active compounds read low 1.02 | locus YBR279W, strain paf1, active compounds read low 1.01 | locus YCL011C, strain gbp2, active compounds read low 1 | locus YCL016C, strain dcc1, active compounds read low 0.997 | locus YCL029C, strain bik1, active compounds read low 0.972 | locus YCL061C, strain MRC1, active compounds read low 1.03 | locus YCL069W, strain vba3, active compounds read low 1.01 | locus YCR088W, strain abp1, active compounds read low 0.997 | locus YDL005C, strain med2, active compounds read low 1.01 | locus YDL035C, strain GPR1, active compounds read low 1.01 | locus YDL040C, strain nat1, active compounds read low 1.02 | locus YDL074C, strain BRE1, active compounds read low 1.02 | locus YDL101C, strain DUN1, active compounds read low 0.987 | locus YDL134C, strain PPH21, active compounds read low 1 | locus YDL185W, strain tfp1, active compounds read low 0.946 | locus YDL192W, strain arf1, active compounds read low 0.98 | locus YDR001C, strain nth1, active compounds read low 1.01 | locus YDR069C, strain doa4, active compounds read low 1.03 | locus YDR101C, strain arx1, active compounds read low 0.988 | locus YDR137W, strain rgp1, active compounds read low 1.01 | locus YDR150W, strain NUM1, active compounds read low 0.981 | locus YDR159W, strain sac3, active compounds read low 0.981 | locus YDR162C, strain NBP2, active compounds read low 0.989 | locus YDR195W, strain ref2 1.02 | locus YDR297W, strain sur2, active compounds read low 1.02 | locus YDR318W, strain mcm21, active compounds read low 1.01 | locus YDR334W, strain swr1, active compounds read low 1.01 | locus YDR335W, strain msn5, active compounds read low 1.02 | locus YDR388W, active compounds read low 1 | locus YDR392W, strain spt3, active compounds read low 0.999 | locus YDR502C, strain sam2, active compounds read low 1.02 | locus YEL003W, strain gim4, active compounds read low 1.02 | locus YEL037C, strain rad23, active compounds read low 1.02 | locus YEL061C, strain CIN8 (second series), active compounds read low 1.02 | locus YEL061C, strain CIN8, active compounds read low 0.992 | locus YER015W, strain faa2, active compounds read low 1.01 | locus YER016W, strain bim1, active compounds read low 0.964 | locus YER110C, active compounds read low 0.973 | locus YER111C, strain swi4, active compounds read low 1.02 | locus YER155C, strain BEM2 (second series), active compounds read low 1.05 | locus YER155C, strain BEM2, active compounds read low 1 | locus YER167W, strain BCK2, active compounds read low 0.996 | locus YFR010W, strain ubp6, active compounds read low 1.03 | locus YGL078C, strain dbp3, active compounds read low 0.991 | locus YGL086W, strain mad1, active compounds read low 0.992 | locus YGL167C, strain pmr1, active compounds read low 1.01 | locus YGL173C, strain kem1, active compounds read low 1.03 | locus YGL227W, strain vid30, active compounds read low 1.01 | locus YGL240W, strain doc1, active compounds read low 1.04 | locus YGL248W, strain PDE1, active compounds read low 1.01 | locus YGL253W, strain hxk2, active compounds read low 1 | locus YGR078C, strain PAC10, active compounds read low 0.988 | locus YGR135W, strain pre9, active compounds read low 1.01 | locus YGR229C, strain SMI1, active compounds read low 1 | locus YGR252W, strain gcn5, active compounds read low 1.14 | locus YHR013C, strain ard1, active compounds read low 0.984 | locus YHR027C, strain rpn1, active compounds read low 1 | locus YHR030C, strain SLT2, active compounds read low 0.968 and 0.97 | locus YHR079C, strain IRE1 (second series), active compounds read low 0.999 | locus YHR079C, strain IRE1, active compounds read low 0.953 | locus YHR094C, strain hxt1, active compounds read low 0.967 | locus YHR129C, strain ARP1, active compounds read low 0.994 | locus YHR142W, strain chs7, active compounds read low 1.01 | locus YHR200W, strain rpn10, active compounds read low 1 | locus YIL066C, strain RNR3, active compounds read low 1 | locus YIL073C, strain SPO22, active compounds read low 0.928 | locus YIL125W, strain kgd1, active compounds read low 0.976 | locus YIR030C, strain dcg1, active compounds read low 0.994 | locus YJL092W, strain hpr5, active compounds read low 1.03 | locus YJL095W, strain BCK1 (second series), active compounds read low 1.01 | locus YJL095W, strain BCK1, active compounds read low 0.96 and 0.975 | locus YJL115W, strain asf1, active compounds read low 1.02 | locus YJL129C, strain trk1, active compounds read low 1.02 | locus YJL134W, strain LCB3, active compounds read low 0.998 | locus YJL154C, strain vps35, active compounds read low 1.01 | locus YJL164C, strain tpk1, active compounds read low 1 | locus YJL166W, strain qcr8, active compounds read low 1.04 | locus YJL168C, strain set2, active compounds read low 0.982 | locus YJL187C, strain SWE1 (second series), active compounds read low 0.985 | locus YJR043C, strain POL32, active compounds read low 1.01 | locus YJR066W, strain TOR1, active compounds read low 0.947
